Laboratory results as given in the antibiotic and cytotoxicity screens of Wong et al. (2023).
The whole screen tested about 39,000 compounds, of which about 3,300 (8.5%) were called active. The entries come from a sample that favours actives as a whole.

Tested on: HepG2
Assay: cytotoxicity call (relative viability < 0.9)
Conditions: 10 µM

**Q.** `C[C@H](CO)N1C[C@H](C)[C@@H](CN(C)S(=O)(=O)c2ccc(Cl)cc2)OCCCC[C@H](C)Oc2ccc(NC(=O)CCC(F)(F)F)cc2C1=O` was tested. Which cytotoxicity call did it give?
**A.** inactive

**Q.** With `Cc1ccc(S(=O)(=O)N(C)C[C@H]2Oc3ccc(NS(=O)(=O)c4ccccc4)cc3CC(=O)N([C@H](C)CO)C[C@@H]2C)cc1` as the molecule, how does the cytotoxicity call read?
**A.** inactive

**Q.** Which cytotoxicity call does the source give for `C[C@@H]1CCCCO[C@@H](CN(C)Cc2ccc3c(c2)OCO3)[C@H](C)CN([C@@H](C)CO)C(=O)c2cc(NC(=O)C3CCCCC3)ccc2O1` here?
**A.** inactive

**Q.** How did the cytotoxicity call turn out when `C[C@H](CO)N1C[C@H](C)[C@@H](CN(C)S(=O)(=O)c2cn(C)cn2)Oc2ncc(C3=CCCC3)cc2C1=O` was run?
**A.** inactive

**Q.** `O=C1OCC=C[C@H]2O[C@@]34C=CCN(c5ccc6ccccc6c5)C(=O)[C@H]3N(CCCCCO)C(=O)[C@@H]4[C@@H]12` was tested. Which cytotoxicity call did it give?
**A.** inactive

**Q.** `COc1ccc(S(=O)(=O)N(C)C[C@@H]2OCCCC[C@H](C)Oc3ccc(NS(=O)(=O)c4ccc(Cl)cc4)cc3C(=O)N([C@@H](C)CO)C[C@@H]2C)cc1` was tested. Which cytotoxicity call did it give?
**A.** active

**Q.** For `Cc1noc(C)c1S(=O)(=O)Nc1ccc2c(c1)CC(=O)N([C@H](C)CO)C[C@@H](C)[C@H](CN(C)Cc1ccc(-c3ccccc3)cc1)O2`, which cytotoxicity call is on record?
**A.** inactive

**Q.** With `C[C@H](NC(=O)N(C)C[C@@H]1OCc2ccccc2-c2ccccc2C(=O)N([C@H](C)CO)C[C@@H]1C)c1ccccc1` as the molecule, how does the cytotoxicity call read?
**A.** inactive

**Q.** With `COc1ccc(S(=O)(=O)Nc2ccc3c(c2)C(=O)N([C@H](C)CO)C[C@H](C)[C@@H](CN(C)C(=O)Nc2cccc4ccccc24)O3)cc1` as the molecule, how does the cytotoxicity call read?
**A.** inactive

**Q.** How did the cytotoxicity call turn out when `COc1ccc(NC(=O)N(C)C[C@H]2Oc3ccc(NC(=O)Nc4ccc(C(F)(F)F)cc4)cc3CC(=O)N([C@@H](C)CO)C[C@@H]2C)cc1` was run?
**A.** inactive

**Q.** Which cytotoxicity call does the source give for `C[C@H](CO)N1C[C@H](C)[C@H](CN(C)C(=O)Nc2cccc3ccccc23)OCCCC[C@H](C)Oc2ccc(NS(=O)(=O)c3cn(C)cn3)cc2C1=O` here?
**A.** inactive

**Q.** Which cytotoxicity call does the source give for `C=CCOC(=O)[C@H]1[C@@H]2C(=O)O[C@@H](c3ccccc3)[C@@H](c3ccccc3)N2[C@@H](c2ccc(OCCOC(=O)[C@@H]3C[C@@H]4C(=O)N[C@@H](CC(C)C)C(=O)N4[C@@H]3c3cccc(OCCO)c3)cc2)[C@]12C(=O)Nc1ccccc12` here?
**A.** inactive

**Q.** With `C[C@@H]1CN([C@H](C)CO)C(=O)c2cc(-c3cncnc3)cnc2O[C@@H]1CN(C)C(=O)CN1CCOCC1` as the molecule, how does the cytotoxicity call read?
**A.** inactive

**Q.** Which cytotoxicity call does the source give for `C[C@@H]1CN([C@@H](C)CO)C(=O)Cc2cc(NC(=O)Nc3ccccc3)ccc2O[C@H]1CN(C)Cc1ccc(Cl)c(Cl)c1` here?
**A.** inactive

**Q.** For `C[C@H](CO)N1C[C@H](C)[C@H](CN(C)Cc2ccc(C(=O)Nc3ccccc3N)cc2)Oc2c(NC(=O)C3CCCCC3)cccc2C1=O`, which cytotoxicity call is on record?
**A.** inactive

**Q.** With `O=C(O)CCCCCCC(=O)Nc1ccc([C@H]2O[C@@H](CSc3nc(-c4ccccc4)c(-c4ccccc4)o3)C[C@H](c3ccc([N+](=O)[O-])cc3)O2)cc1` as the molecule, how does the cytotoxicity call read?
**A.** inactive

**Q.** `COc1ccc(NC(=O)Nc2ccc3c(c2)CC(=O)N([C@H](C)CO)C[C@@H](C)[C@H](CN(C)Cc2ccc(C(F)(F)F)cc2)O3)cc1` was tested. Which cytotoxicity call did it give?
**A.** inactive

**Q.** How did the cytotoxicity call turn out when `C[C@@H]1CCCCO[C@@H](CN(C)S(=O)(=O)c2ccc(Cl)cc2)[C@@H](C)CN([C@@H](C)CO)C(=O)c2cc(NC(=O)Nc3ccccc3)ccc2O1` was run?
**A.** inactive

**Q.** For `COc1ccc(NC(=O)Nc2ccc3c(c2)CC(=O)N([C@@H](C)CO)C[C@@H](C)[C@@H](CN(C)C(=O)Nc2ccc(C(F)(F)F)cc2)O3)cc1`, which cytotoxicity call is on record?
**A.** inactive

**Q.** For `CC(C)NC(=O)N(C)C[C@@H]1Oc2cc(-c3ccccc3F)ccc2S(=O)(=O)N([C@H](C)CO)C[C@@H]1C`, which cytotoxicity call is on record?
**A.** inactive

**Q.** For `C[C@H](CO)N1C[C@H](C)[C@H](CN(C)C(=O)Nc2ccccc2)Oc2ccc(NC(=O)Nc3ccc(C(F)(F)F)cc3)cc2C1=O`, which cytotoxicity call is on record?
**A.** active

**Q.** For `COc1ccc(C#Cc2ccc3c(c2)O[C@H](CN(C)C(=O)c2ccccn2)[C@H](C)CN([C@@H](C)CO)S3(=O)=O)cc1`, which cytotoxicity call is on record?
**A.** active

**Q.** For `COc1ccc(NC(=O)Nc2ccc3c(c2)C(=O)N([C@@H](C)CO)C[C@H](C)[C@H](CN(C)Cc2ccc(C(F)(F)F)cc2)OCCCC[C@@H](C)O3)cc1`, which cytotoxicity call is on record?
**A.** inactive

**Q.** `C[C@H](CO)N1C[C@H](C)[C@H](CN(C)Cc2ccc(C(F)(F)F)cc2)OCc2ccccc2-c2c(n(C)c3ccccc23)C1=O` was tested. Which cytotoxicity call did it give?
**A.** inactive

**Q.** How did the cytotoxicity call turn out when `CN(C)CCCNC(=O)C[C@@H]1C=C[C@H](NS(=O)(=O)c2ccccc2)[C@H](CO)O1` was run?
**A.** inactive

**Q.** How did the cytotoxicity call turn out when `C[C@@H](C(=O)N(C)C[C@H]1OCc2ccccc2-c2c(n(C)c3ccccc23)C(=O)N([C@@H](C)CO)C[C@@H]1C)c1ccccc1` was run?
**A.** inactive

**Q.** `Cc1cccc(S(=O)(=O)N2C[C@@H](O)COC[C@@H]3O[C@H](CC(=O)N4CCN(C)CC4)CC[C@H]32)c1` was tested. Which cytotoxicity call did it give?
**A.** inactive

**Q.** Which cytotoxicity call does the source give for `Cc1noc(C)c1S(=O)(=O)Nc1ccc2c(c1)CC(=O)N([C@@H](C)CO)C[C@@H](C)[C@H](CN(C)S(=O)(=O)c1ccc(Cl)cc1)O2` here?
**A.** active

**Q.** How did the cytotoxicity call turn out when `C[C@@H]1CN([C@H](C)CO)C(=O)c2cc(NC(=O)CCC(F)(F)F)ccc2O[C@@H](C)CCCCO[C@@H]1CN(C)Cc1ccc(C(=O)O)cc1` was run?
**A.** inactive

**Q.** `COc1ccc(NC(=O)Nc2ccc3c(c2)C(=O)N([C@H](C)CO)C[C@@H](C)[C@H](CN(C)S(=O)(=O)c2ccc(C)cc2)OCCCC[C@@H](C)O3)cc1` was tested. Which cytotoxicity call did it give?
**A.** inactive

**Q.** Which cytotoxicity call does the source give for `CC(C)NC(=O)N(C)C[C@H]1Oc2ccc(NC(=O)Cn3cnnn3)cc2C(=O)N([C@@H](C)CO)C[C@H]1C` here?
**A.** inactive

**Q.** With `CC(C)NC(=O)Nc1ccc2c(c1)C(=O)N([C@@H](C)CO)C[C@@H](C)[C@@H](CN(C)C(=O)Nc1ccc(F)cc1)OCCCC[C@@H](C)O2` as the molecule, how does the cytotoxicity call read?
**A.** inactive

**Q.** For `CC(C)(C)C(=O)OCOP(=O)(COCCn1cnc2c(N)ncnc21)OCOC(=O)C(C)(C)C` [listing 1 of 2 here], which cytotoxicity call is on record?
**A.** active

**Q.** With `C[C@H]1CN([C@@H](C)CO)C(=O)c2ccccc2-c2ccccc2CO[C@H]1CN(C)C(=O)Nc1ccc(F)cc1` as the molecule, how does the cytotoxicity call read?
**A.** inactive

**Q.** With `CC(C)c1ccc2c(ccc[n+]2C)c1` as the molecule, how does the cytotoxicity call read?
**A.** inactive

**Q.** For `Cc1noc(C)c1S(=O)(=O)Nc1ccc2c(c1)C(=O)N([C@H](C)CO)C[C@H](C)[C@@H](CN(C)Cc1ccccc1)O2`, which cytotoxicity call is on record?
**A.** inactive

**Q.** How did the cytotoxicity call turn out when `C[C@@H]1CN([C@H](C)CO)C(=O)c2cc(NC(=O)CCCCCC(=O)Nc3ccccc3N)ccc2O[C@H]1CN(C)CC1CCCCC1` was run?
**A.** inactive

**Q.** For `CC1(C)CC(NC(=O)c2ccc(Cl)c(S(=O)(=O)N(Cc3ccccc3)c3ccccc3)c2)CC(C)(C)N1`, which cytotoxicity call is on record?
**A.** active

**Q.** For `Oc1ccccc1CNc1ccc(C2CCCCC2)cc1`, which cytotoxicity call is on record?
**A.** inactive

**Q.** For `CC(C)(C)C(=O)OCOP(=O)(COCCn1cnc2c(N)ncnc21)OCOC(=O)C(C)(C)C` [listing 2 of 2 here], which cytotoxicity call is on record?
**A.** active

**Q.** `Cc1ccc(S(=O)(=O)N(C)C[C@@H]2Oc3cc(Br)ccc3S(=O)(=O)N([C@H](C)CO)C[C@@H]2C)cc1` was tested. Which cytotoxicity call did it give?
**A.** inactive

**Q.** How did the cytotoxicity call turn out when `C[C@H]1CN([C@@H](C)CO)C(=O)c2cccc(NC(=O)Nc3ccc(C(F)(F)F)cc3)c2O[C@@H]1CN(C)CC1CCCCC1` was run?
**A.** active

**Q.** With `C[C@@H]1CN([C@@H](C)CO)C(=O)c2cc(NC(=O)CCCCCC(=O)Nc3ccccc3N)ccc2O[C@@H](C)CCCCO[C@@H]1CN(C)S(=O)(=O)c1ccc(Cl)cc1` as the molecule, how does the cytotoxicity call read?
**A.** inactive

**Q.** `C[C@@H]1CN([C@@H](C)CO)C(=O)c2cc(NC(=O)Cc3ccccc3)ccc2O[C@@H](C)CCCCO[C@@H]1CN(C)C(=O)CCC(F)(F)F` was tested. Which cytotoxicity call did it give?
**A.** inactive

**Q.** Which cytotoxicity call does the source give for `C[C@H]1CCCCO[C@@H](CN(C)Cc2ccc(C(=O)O)cc2)[C@@H](C)CN([C@@H](C)CO)C(=O)c2cc(NC(=O)C3CCCCC3)ccc2O1` here?
**A.** inactive

**Q.** For `CCc1nc2ccccc2c(N)c1C`, which cytotoxicity call is on record?
**A.** inactive

**Q.** How did the cytotoxicity call turn out when `CN1C(=O)c2cc(NC(=O)C3CCOCC3)ccc2OC[C@@H]2O[C@@H](CC(=O)NCCc3ccncc3)CC[C@@H]21` was run?
**A.** inactive

**Q.** How did the cytotoxicity call turn out when `C[C@H]1CN([C@@H](C)CO)C(=O)c2cc(NC(=O)CCN3CCOCC3)ccc2O[C@@H]1CN(C)C(=O)Nc1ccc(F)cc1` was run?
**A.** inactive

**Q.** For `C[C@@H]1CN([C@H](C)CO)C(=O)c2cc(NC(=O)CCC(F)(F)F)ccc2O[C@H]1CN(C)Cc1ccc(Oc2ccccc2)cc1`, which cytotoxicity call is on record?
**A.** inactive

**Q.** `C[C@@H]1CCCCO[C@H](CN(C)C(=O)Nc2ccc(F)cc2)[C@H](C)CN([C@H](C)CO)C(=O)c2cc(NC(=O)c3ccncc3)ccc2O1` was tested. Which cytotoxicity call did it give?
**A.** inactive

**Q.** `C[C@H]1CN([C@@H](C)CO)C(=O)c2cc(NC(=O)CCCN(C)C)ccc2O[C@@H]1CN(C)C(=O)Nc1ccc2c(c1)OCO2` was tested. Which cytotoxicity call did it give?
**A.** inactive

**Q.** Which cytotoxicity call does the source give for `Cc1noc(C)c1NC(=O)Nc1ccc2c(c1)CC(=O)N([C@@H](C)CO)C[C@@H](C)[C@H](CN(C)S(=O)(=O)c1cn(C)cn1)O2` here?
**A.** inactive

**Q.** Which cytotoxicity call does the source give for `C[C@H]1CN([C@@H](C)CO)C(=O)Cc2cc(NC(=O)Nc3ccc(C(F)(F)F)cc3)ccc2O[C@@H]1CN(C)Cc1ccc2c(c1)OCO2` here?
**A.** inactive

**Q.** For `COCC(=O)Nc1ccc2c(c1)C(=O)N(C)C[C@H](OC)[C@H](C)CN(Cc1cccc(F)c1)[C@@H](C)CO2`, which cytotoxicity call is on record?
**A.** inactive

**Q.** `C[C@H](CO)N1C[C@H](C)[C@@H](CN(C)Cc2ccncc2)Oc2ccc(NC(=O)Nc3cccc4ccccc34)cc2CC1=O` was tested. Which cytotoxicity call did it give?
**A.** active

**Q.** How did the cytotoxicity call turn out when `C[C@H](CO)N1C[C@H](C)[C@H](CN(C)Cc2ccc(Oc3ccccc3)cc2)Oc2ccc(NC(=O)NC3CCCCC3)cc2C1=O` was run?
**A.** inactive

**Q.** For `C[C@@H]1CN([C@H](C)CO)S(=O)(=O)c2ccc(C#Cc3ccccc3F)cc2O[C@@H]1CN(C)CC1CC1`, which cytotoxicity call is on record?
**A.** inactive

**Q.** `C[C@@H]1CN([C@@H](C)CO)C(=O)c2cc(NC(=O)Nc3ccc(C(F)(F)F)cc3)ccc2O[C@H]1CN(C)Cc1ccc(Cl)c(Cl)c1` was tested. Which cytotoxicity call did it give?
**A.** inactive

**Q.** How did the cytotoxicity call turn out when `COc1ccc([C@H]([C@H](Cc2ccccc2)OC(C)=O)N(C[C@H](/C=C/c2ccccc2)NC(=O)C(Cl)(Cl)Cl)[C@@H](Cc2ccccc2)C(OC)OC)cc1` was run?
**A.** inactive

**Q.** For `COc1ccc(NC(=O)Nc2ccc3c(c2)C(=O)N([C@H](C)CO)C[C@H](C)[C@@H](CN(C)CC2CCCCC2)OCCCC[C@@H](C)O3)cc1`, which cytotoxicity call is on record?
**A.** inactive

**Q.** Which cytotoxicity call does the source give for `COc1cccc(C#Cc2ccc3c(c2)O[C@@H](CN(C)C(=O)c2ccccn2)[C@@H](C)CN([C@@H](C)CO)S3(=O)=O)c1` here?
**A.** inactive

**Q.** With `Cc1noc(C)c1NC(=O)Nc1ccc2c(c1)C(=O)N([C@H](C)CO)C[C@H](C)[C@@H](CN(C)C(=O)Nc1c(C)noc1C)OCCCC[C@@H](C)O2` as the molecule, how does the cytotoxicity call read?
**A.** inactive

**Q.** For `C[C@H]1CN([C@@H](C)CO)C(=O)Cc2cc(NC(=O)Nc3cccc4ccccc34)ccc2O[C@@H]1CN(C)CC1CCCCC1`, which cytotoxicity call is on record?
**A.** active

**Q.** Which cytotoxicity call does the source give for `CN(CC(=O)NC1CCCC1)S(=O)(=O)c1ccc2c(c1)c(=O)n(C)c(=O)n2C` here?
**A.** inactive

**Q.** How did the cytotoxicity call turn out when `COc1ccc(S(=O)(=O)N(C)C[C@H]2OCCCC[C@H](C)Oc3ccc(NC(=O)Nc4c(C)noc4C)cc3C(=O)N([C@@H](C)CO)C[C@H]2C)cc1` was run?
**A.** active

**Q.** Which cytotoxicity call does the source give for `C=CCN1C(=O)[C@@]2(O[C@@H](CCO)[C@H]([Si](C)(C)c3ccc(OC)cc3)[C@H]2C)c2cc(N(C=O)c3ccccc3)ccc21` here?
**A.** active

**Q.** How did the cytotoxicity call turn out when `COC(=O)CCCCCCC(=O)Nc1ccc(NC(=O)CCCC[P+](c2ccccc2)(c2ccccc2)c2ccccc2)cc1` was run?
**A.** inactive

**Q.** With `C[C@H]1CN([C@@H](C)CO)S(=O)(=O)c2ccc(-c3cccc(C(=O)N(C)C)c3)cc2O[C@@H]1CN(C)C(=O)Cc1ccccn1` as the molecule, how does the cytotoxicity call read?
**A.** inactive

**Q.** With `C[C@@H]1CCCCO[C@H](CN(C)Cc2ccc(Cl)c(Cl)c2)[C@H](C)CN([C@@H](C)CO)C(=O)c2cc(NS(C)(=O)=O)ccc2O1` as the molecule, how does the cytotoxicity call read?
**A.** active

**Q.** How did the cytotoxicity call turn out when `C[C@H](CO)N1C[C@H](C)[C@@H](CN(C)Cc2ccccc2)OCCCC[C@H](C)Oc2ccc(NC(=O)Nc3ccc(C(F)(F)F)cc3)cc2C1=O` was run?
**A.** active

**Q.** How did the cytotoxicity call turn out when `CCOC(=O)[C@H]1CC(C)=NNC1=O` was run?
**A.** inactive
